In one assay the target is Albumin (Bos taurus) (UniProt P02769). Nature of the assay: bovine serum albumin binders on microarray, profiling panel, artefact control for SMM control protein annotation, biochemical, small-molecule microarray, Alexa647 label, 635/667 nm fluorescence (AID 1118).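 Also: score merges 667 nm emission intensity and signal-to-noise per printed compound spot.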 The conditions noted are these: BSA-A647 binding, fluorescence 635 nm, higher = more signal.
Assay [1] is described as follows: small-molecule microarray binders of probe aXIP, primary screen, biochemical, NeuroSMM set, 635/667 nm fluorescence (AID 1119).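 Also: probe is the protein aXip251-270 applied at 1 µg/mL to compound-printed slides; binding of probe to printed compounds measured as 667 nm fluorescence plus signal to noise.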 The conditions noted are these: higher = more signal, called active from +8 up or from −8 down.
Assay [2] in a line: small-molecule binders of probe aNOTCH3, primary screen, biochemical, small-molecule microarray, 635/667 nm fluorescence (AID 1120).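 Also: probe is a biotin-tagged antibody raised against NOTCH3 rather than NOTCH3 protein; score merges spot fluorescence near 667 nm with spot signal to noise.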 Conditions: higher = more signal.
The nature of assay [3]: small-molecule binders of probe aNOTCH2, primary screen, biochemical, small-molecule microarray, 635/667 nm fluorescence (AID 1121).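 Also: score merges feature fluorescence read at 667 nm with its signal to noise.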 The conditions noted are these: higher = more signal.
Assay [4] addresses Carbonic anhydrase 2 (Homo sapiens) (UniProt P00918). The assay is described as follows: CAII small-molecule binders, profiling panel, biochemical, small-molecule microarray, Alexa647-labelled CAII (AID 1122). Conditions: CAII-A647 binding fluorescence, higher = more signal.
Assay [5] is described as follows: COS7 lysate on small-molecule microarray, probe aHis, 635 nm (AID 1123).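 Also: z-score combines 667nm fluorescence intensity with signal-to-noise per printed compound spot.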 The conditions noted are these: COS7 cell lysate, fluorescence, higher = more signal.
The nature of assay [6]: compound binding in COS7 lysate, probe aLAP1, primary screen, cell lysate, small-molecule microarray (AID 1124).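 Also: lysate comes from COS7 cells expressing LAP1 and is applied at 0.3 µg/mL; score merges spot fluorescence near 667 nm with signal-to-noise over triplicate slides.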 Conditions: probe aLAP1, fluorescence, higher = more signal.
Another assay deals with Sam68 (KHDRBS1). The assay is described as follows: Sam68 small-molecule binders, primary screen, biochemical, small-molecule microarray, 635 nm fluorescence (AID 1125).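 Also: score merges 667 nm channel intensity with signal to noise over triplicate slides.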 Conditions: small-molecule microarray binding, higher = more signal.
The test system of assay [7] is Chordin-like protein 2 (CHRDL2). Nature of the assay: CHRDL2 small-molecule binders, primary screen, biochemical, small-molecule microarray, 635 nm fluorescence (AID 1126).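 Also: printed compound slides probed with Chrdl2 protein at 4 µg/mL for 1 h at 4 C; score merges 667 nm emission intensity with signal to noise over three replicate slides.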 Conditions: small-molecule microarray binding, fluorescence 635 nm; higher = more signal.
Assay [8] addresses Concanavalin-A (Canavalia ensiformis) (UniProt P02866). The assay is described as follows: ConA small-molecule binders, primary screen, artefact control for SMM control protein annotation, biochemical, small-molecule microarray, Alexa647 label, 635 nm (AID 1127).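 Also: z combines 667 nm emission intensity with signal-to-noise across three replicate slides.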 Conditions: ConA-A647 binding fluorescence, higher = more signal.
Assay [9] in a line: anti-His antibody binders, primary screen, artefact control for SMM control protein annotation, biochemical, small-molecule microarray, 635 nm fluorescence (AID 1128).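 Also: score merges feature fluorescence with signal-to-noise for each printed compound spot.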 Conditions: anti-His Alexa647 antibody binding, higher = more signal.
Assay [10] deals with Human papillomavirus type 1a E7 protein (residues 1-88). The assay is described as follows: HPV1a E7 small-molecule binders, primary screen, biochemical, small-molecule microarray, residues 1-88, 635 nm (AID 1129). The conditions noted are these: small-molecule microarray binding, fluorescence 635 nm; higher = more signal.
For assay [11], the target named is Focal adhesion kinase 1 (Homo sapiens) (UniProt Q05397). Nature of the assay: small-molecule microarray binders of FAK, primary screen, biochemical, 635/667 nm fluorescence, BSA, DTT (AID 1130).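 Also: composite of spot emission at 667 nm and signal to noise over triplicate slides.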 Conditions: PTK2 binding, 635 nm fluorescence, higher = more signal.
The subject of assay [12] is Fibrinogen (Alexa647-labelled). The assay is described as follows: fibrinogen binders on compound microarrays, profiling panel, artefact control for SMM control-protein annotation, biochemical, small-molecule microarray, 635/667 nm fluorescence (AID 1131).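 Also: z-score merges 667 nm fluorescence with per-spot signal-to-noise over triplicate slides.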 The conditions noted are these: fibrinogen-A647 binding fluorescence, higher = more signal.
In assay [13] the target is Follistatin (Homo sapiens) (UniProt P19883). The assay is described as follows: follistatin binders on small-molecule microarrays, primary screen, biochemical, small-molecule microarray, 635/667 nm fluorescence (AID 1132). The conditions noted are these: FST binding, 635 nm fluorescence, higher = more signal.
For assay [14], the target named is Fibroblast growth factor 2 (Homo sapiens) (UniProt P09038). The assay is described as follows: FGF2 binders on small-molecule microarrays, primary screen, biochemical, small-molecule microarray, 635/667 nm fluorescence (AID 1133). Conditions: small-molecule microarray binding, FGF2, fluorescence 635/667; higher = more signal.
Assay [15] is described as follows: mitochondrial membrane potential change in A549 cells, profiling panel, cell-based, JC-1 fluorescence, basal, 24 h, 100 nL (AID 1138).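 Also: A549 lung adenocarcinoma cells under basal conditions with no added stimulus; test concentration not given here.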 Conditions: higher = more signal.
In a further assay the test system is Lefty1. The assay is described as follows: Lefty1 binders on small-molecule microarrays, primary screen, biochemical, small-molecule microarray, 635/667 nm fluorescence (AID 1139). The conditions noted are these: small-molecule microarray binding, fluorescence 635/667; higher = more signal.
For assay [16], the system named is wheat germ agglutinin (Triticum aestivum), Alexa647-labelled. Nature of the assay: wheat germ agglutinin binders on compound microarrays, profiling panel, artefact control for SMM control-protein annotation, biochemical, small-molecule microarray, 635/667 nm fluorescence (AID 1140).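 Also: score merges 667 nm feature emission with signal to noise over triplicate slides.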 The conditions noted are these: WGA-A647 binding, 635 nm fluorescence, higher = more signal.

Assay [17] addresses Luciferin 4-monooxygenase (Photinus pyralis) (UniProt P08659). The assay is described as follows: firefly luciferase enzyme inhibitors, primary screen, biochemical, luminescence, purified enzyme, 2006 set (AID 1141).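 Also: cell-free assay with purified firefly luciferase at 100 ng per well in PBS; test concentration not given here.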 Conditions: SteadyGlo luminescence, 30 min, higher = more signal, called active from +8 up or from −8 down.

Each structure is given as a SMILES string. The source made the active and inactive calls.

Chain of Concanavalin-A (Canavalia ensiformis) (P02866 whole entry, looked up): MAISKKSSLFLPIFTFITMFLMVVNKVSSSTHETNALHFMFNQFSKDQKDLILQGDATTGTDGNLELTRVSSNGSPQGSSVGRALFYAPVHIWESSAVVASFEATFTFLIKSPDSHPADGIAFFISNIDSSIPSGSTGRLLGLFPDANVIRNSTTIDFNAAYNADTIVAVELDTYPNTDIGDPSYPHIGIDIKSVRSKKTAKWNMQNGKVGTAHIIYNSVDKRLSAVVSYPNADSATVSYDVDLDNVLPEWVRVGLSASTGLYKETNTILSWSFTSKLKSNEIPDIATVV
Chain of Follistatin (Homo sapiens) (P19883 whole entry, looked up): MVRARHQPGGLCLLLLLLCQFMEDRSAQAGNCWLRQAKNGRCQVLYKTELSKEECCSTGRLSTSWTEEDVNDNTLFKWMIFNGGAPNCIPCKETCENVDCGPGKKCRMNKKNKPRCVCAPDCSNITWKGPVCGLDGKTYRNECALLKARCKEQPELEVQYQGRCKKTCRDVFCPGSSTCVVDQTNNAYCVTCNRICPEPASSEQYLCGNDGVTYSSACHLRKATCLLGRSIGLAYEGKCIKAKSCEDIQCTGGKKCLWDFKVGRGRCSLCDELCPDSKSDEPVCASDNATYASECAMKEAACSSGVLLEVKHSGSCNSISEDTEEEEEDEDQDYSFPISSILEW
Chain of Albumin (Bos taurus) (P02769 whole entry, looked up): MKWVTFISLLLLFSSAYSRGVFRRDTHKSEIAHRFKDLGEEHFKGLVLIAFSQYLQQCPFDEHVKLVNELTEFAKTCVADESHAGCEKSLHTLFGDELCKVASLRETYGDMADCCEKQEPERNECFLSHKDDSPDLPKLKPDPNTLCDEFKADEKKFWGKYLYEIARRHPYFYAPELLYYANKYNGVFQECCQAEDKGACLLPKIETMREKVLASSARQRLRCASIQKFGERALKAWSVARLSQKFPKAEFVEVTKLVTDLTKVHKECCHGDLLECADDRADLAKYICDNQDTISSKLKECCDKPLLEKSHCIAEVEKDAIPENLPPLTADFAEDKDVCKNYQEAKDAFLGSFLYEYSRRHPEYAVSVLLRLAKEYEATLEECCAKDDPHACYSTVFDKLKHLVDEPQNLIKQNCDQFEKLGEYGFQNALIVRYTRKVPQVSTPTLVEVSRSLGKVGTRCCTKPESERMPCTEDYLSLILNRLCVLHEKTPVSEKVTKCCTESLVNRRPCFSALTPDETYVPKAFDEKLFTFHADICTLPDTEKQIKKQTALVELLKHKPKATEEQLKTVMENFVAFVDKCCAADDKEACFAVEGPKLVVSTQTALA
Chain of Fibroblast growth factor 2 (Homo sapiens) (P09038 whole entry, looked up): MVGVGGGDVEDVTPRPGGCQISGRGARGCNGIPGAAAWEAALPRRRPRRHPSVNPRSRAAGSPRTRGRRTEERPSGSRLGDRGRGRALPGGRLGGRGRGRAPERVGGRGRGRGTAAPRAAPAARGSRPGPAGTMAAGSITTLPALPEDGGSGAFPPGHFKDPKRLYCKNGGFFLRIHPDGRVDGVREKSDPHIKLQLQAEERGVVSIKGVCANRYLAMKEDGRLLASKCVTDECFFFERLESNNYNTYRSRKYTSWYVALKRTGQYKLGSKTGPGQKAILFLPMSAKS
Chain of Luciferin 4-monooxygenase (Photinus pyralis) (P08659 whole entry, looked up): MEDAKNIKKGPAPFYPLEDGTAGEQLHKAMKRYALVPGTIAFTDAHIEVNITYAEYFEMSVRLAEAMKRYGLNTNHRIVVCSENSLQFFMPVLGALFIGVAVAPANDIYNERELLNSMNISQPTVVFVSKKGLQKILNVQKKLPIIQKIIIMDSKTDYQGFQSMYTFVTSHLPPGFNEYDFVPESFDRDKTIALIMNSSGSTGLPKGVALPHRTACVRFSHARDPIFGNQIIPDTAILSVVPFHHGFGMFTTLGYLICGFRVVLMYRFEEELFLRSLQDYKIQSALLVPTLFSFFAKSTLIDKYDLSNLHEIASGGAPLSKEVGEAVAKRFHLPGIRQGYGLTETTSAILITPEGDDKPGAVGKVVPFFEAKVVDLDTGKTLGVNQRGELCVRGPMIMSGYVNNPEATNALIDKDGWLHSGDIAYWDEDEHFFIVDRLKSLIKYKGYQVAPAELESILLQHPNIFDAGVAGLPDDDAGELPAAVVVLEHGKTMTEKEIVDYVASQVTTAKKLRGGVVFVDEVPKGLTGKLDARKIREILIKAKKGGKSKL
Chain of Focal adhesion kinase 1 (Homo sapiens) (Q05397 whole entry, looked up): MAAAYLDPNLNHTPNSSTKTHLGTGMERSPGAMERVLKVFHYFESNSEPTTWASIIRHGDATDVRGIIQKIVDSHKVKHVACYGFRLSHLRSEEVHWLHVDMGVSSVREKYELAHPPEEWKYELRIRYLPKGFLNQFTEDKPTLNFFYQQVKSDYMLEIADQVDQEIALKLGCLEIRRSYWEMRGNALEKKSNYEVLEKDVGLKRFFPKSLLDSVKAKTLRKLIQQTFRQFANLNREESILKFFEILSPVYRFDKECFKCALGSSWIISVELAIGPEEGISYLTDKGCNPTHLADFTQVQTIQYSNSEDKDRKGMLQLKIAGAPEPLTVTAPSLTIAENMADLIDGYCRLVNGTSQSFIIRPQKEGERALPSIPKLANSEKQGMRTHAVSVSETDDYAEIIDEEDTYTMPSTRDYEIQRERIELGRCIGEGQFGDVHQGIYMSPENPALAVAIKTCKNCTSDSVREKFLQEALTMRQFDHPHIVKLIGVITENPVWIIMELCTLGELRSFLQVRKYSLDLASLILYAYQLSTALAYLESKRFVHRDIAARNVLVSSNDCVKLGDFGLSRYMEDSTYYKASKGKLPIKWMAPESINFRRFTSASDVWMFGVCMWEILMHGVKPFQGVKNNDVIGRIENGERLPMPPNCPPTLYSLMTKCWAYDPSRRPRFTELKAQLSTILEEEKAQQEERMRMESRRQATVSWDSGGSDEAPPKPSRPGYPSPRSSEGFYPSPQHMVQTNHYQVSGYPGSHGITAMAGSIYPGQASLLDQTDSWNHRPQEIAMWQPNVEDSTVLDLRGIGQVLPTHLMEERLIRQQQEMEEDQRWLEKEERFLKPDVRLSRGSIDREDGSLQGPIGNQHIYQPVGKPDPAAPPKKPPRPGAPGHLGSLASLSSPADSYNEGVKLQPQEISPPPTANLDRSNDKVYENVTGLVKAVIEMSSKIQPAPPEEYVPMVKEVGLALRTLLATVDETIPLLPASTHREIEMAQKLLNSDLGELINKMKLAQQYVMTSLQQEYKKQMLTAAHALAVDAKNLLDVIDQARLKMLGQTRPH

Take `CN(C)CCCCCCNC(=O)[C@@H]1C[C@@H]2C(=O)N3CCC[C@H]3C(=O)N2[C@@H]1c1cccc(OCCO)c1`: the composite z-score in the assay with Albumin (Bos taurus) is -0.694; in assay [2] it was 0.278; in assay [3], -0.13; in assay [4], 0.591; in assay [5], 2.73; in [6], 0.87. In addition, the composite z-score in the assay with Sam68 (KHDRBS1) amounted to 1.31; in [7] it was 1.42; in assay [8] it was 1.13; in [9] it was 2.58; in assay [10], 1.23; in assay [11], 0.338. Moreover, the composite z-score in [12] worked out at 0.552; in [13], 1.37; in assay [14], 1.58; with Lefty1, 1.48; in assay [16], 1.1. In addition, in [1], the composite Z-score was 0.759 (inactive). Moreover, the z-score in [15] was -0.17; in [17] it was -0.138 (inactive).

As for `O=C(NCc1ccc(F)cc1)[C@H]1C[C@H]2C(=O)NCC(=O)N2[C@H]1c1ccc(O)cc1`, the composite z-score with Albumin (Bos taurus) was -0.447; in assay [2], 0.0066; in [3], -0.084; in assay [4], 0.694; in assay [5] it was 1.43; in [6], 0.112. Further, the composite z-score in the assay with Sam68 (KHDRBS1) was 1.07; in assay [7] it was 0.491; in assay [8], 0.8; in assay [9], 1.63; in [10], -0.121; in assay [11], 0.0061. Besides, the composite z-score in assay [12] came to 0.611; in assay [13], 1.45; in assay [14], 1.89; in the assay with Lefty1, 1.35; in assay [16], 0.187. Also, the composite Z-score in assay [1] was 0.534 (inactive). In addition, the z-score in [15] was 0.576; in [17], -0.0852 (inactive).

For `CCCCC(CC)C(O)C1C=CC2C(=O)N(c3ccccc3)C(=O)C2N1Nc1ccc(C#N)cc1` (stereo not given), the composite z-score was 1.02 with Albumin (Bos taurus); 0.64 in [2]; 0.353 in [3]; 0.595 in [4]; 2.21 in assay [5]; 0.664 in [6]. Further, the composite z-score in the assay on Sam68 (KHDRBS1) came to 1.13; in assay [7] it was 0.0027; in [8], 1.2; in [9], 1.34; in assay [10] it was 1.21; in [11], 0.702. Moreover, the composite z-score worked out at 0.922 in assay [12]; 1.07 in assay [13]; 0.208 in assay [14]; 0.131 in the assay with Lefty1; 1.12 in [16]. Also, the composite Z-score in assay [1] was 0.369 (inactive). For the same compound, the values for the z-score in assay [15] and in assay [17] were -0.213 and -1.92 (inactive), respectively.

Regarding `CC1CC/C=C\[C@H]2OC34C=CCN(c5ccc(Cl)cc5)C(=O)[C@H]3N(C(C)CO)C(=O)[C@]4(C)C2C(=O)O1` (stereo not given in full), the composite z-score was -1.07 in the assay with Albumin (Bos taurus); -0.322 in [2]; -0.14 in assay [3]; 0.768 in assay [4]; -0.66 in [5]; 1.27 in [6]. In addition, the composite z-score with Sam68 (KHDRBS1) was -0.297; in assay [7] it was -0.482; in assay [8] it was -0.863; in [9] it was -0.984; in assay [10], -1.5; in [11], -0.177. The composite z-score was -0.173 in assay [12]; -0.954 in assay [13]; -1.06 in assay [14]; -0.847 with Lefty1; 0.429 in assay [16]. Also, in assay [1], the composite Z-score is -0.408 (inactive). The z-score was 0.798 in assay [15] and -1.14 (inactive) in assay [17].

Take `C=CC[C@@H](OC(=O)Nc1ccc(OC)cc1)c1ccc(O)c(F)c1`: the composite z-score in the assay with Albumin (Bos taurus) was 0.66; in [2] it was -0.266; in assay [3], -0.153; in assay [4], 0.493; in [5], 1.93; in assay [6] it was 0.738. Also, the composite z-score with Sam68 (KHDRBS1) is -0.56; in assay [7], -0.861; in assay [8], -0.9; in [9] it was 0.0579; in assay [10] it was -0.0596; in [11] it was 0.676. Also, the composite z-score is -0.699 in assay [12]; 0.0619 in assay [13]; -0.448 in assay [14]; -0.201 in the assay with Lefty1; -0.733 in assay [16]. In assay [1], the composite Z-score is 0.683 (inactive). Also, the results for the z-score in assay [15] and in assay [17] were -1.71 and -4.17 (inactive), respectively.

The record behind these values is PubChem BioAssay.
